# Tgondii IFNg: T. gondii growth inhibition with IFN-gamma, primary screen, cell-based. activity change, negative = inhibition, % (no concentration beside the values). Toxoplasma gondii growth in IFN-gamma-treated host cells; stronger effect = lower value. 69,000 tested, 3.8% active; in the data active = activity change below about -70%, passing the limit was not always enough;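 also: host cells are HeLa cells infected with Toxoplasma gondii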
# A number is an active result; 0 = inactive; ! = not confirmed by another sample. Only a selection was taken, and hits are over-represented in it overall.
SMILES,Tgondii IFNg
Cn1cc(C(CNC(=O)Nc2cccc(Br)c2)c2cccnc2)c2ccccc21 (centres undefined),0
CC(C)c1cc(C2CCN(C(=O)c3nc(=O)[nH]c4ccccc34)CC2)[nH]n1,0
O=C(c1cccc(F)c1)N1CCC(c2nc3ccc(N4CCCC4)cn3n2)CC1,0
COc1ccccc1N(Cc1nc(-c2ccc(C)cc2)oc1C)S(=O)(=O)c1ccccc1,0
Cc1ccc2oc(C(=O)NCc3cc(-c4cccnc4)no3)cc2c1,0
Cn1nc(-c2ccccc2)c2c1C[C@H]1CN(Cc3nccs3)C[C@H]21,0
COc1ccc(S(=O)(=O)N(C)Cc2nc(-c3cccc(Cl)c3)oc2C)cc1,-99
CO[C@@H]1CN(C)C(=O)c2ccc(NC(=O)c3cccnc3)cc2OC[C@@H](C)N(CC2CCCCC2)C[C@H]1C,0
CCOc1ccccc1NC(=O)c1nc(Nc2ccccc2)c2ccccc2n1,-82
CC(=O)Nc1ncc(-c2cccc(C3CCCN(C(=O)OC(C)(C)C)C3)n2)s1 (centres undefined),0
CCCNC(=O)N(C)C[C@@H]1Oc2cc(C#C[C@H](C)O)ccc2S(=O)(=O)N([C@@H](C)CO)C[C@H]1C,0
CCc1ccc(C(=O)Nc2ccc(-c3nc(Cn4cccn4)c(C)o3)cc2)cc1,0
Cc1ccc(Nc2nc(N)nc(CN3CCc4ccccc4C3)n2)cc1,-98.5
[N-]=[N+]=N[C@]1(CO)O[C@@H](n2ccc(N)nc2=O)[C@H](O)[C@@H]1O,0
Cc1nc(-c2ccccc2)sc1CCNC(=O)C(=O)Nc1cccc(F)c1,0
O=C(Nc1ccc(N2CCCCC2)c(C(F)(F)F)c1)c1ccc(Cn2ccnc2)o1,0
CCc1ccccc1NC(=O)Nc1ccc(-c2nc(-c3ccc(C)cc3)co2)cc1,0
CC(C)(Cc1ccc(F)cc1)NC(=O)c1cn2c(n1)CNCC2,0
CC(C(=O)N1c2ccccc2CCc2ccccc21)n1nnc(-c2cccs2)n1 (centres undefined),0
O=C(Cn1c(=O)cc(C(=O)N2CCOCC2)c2ccccc21)Nc1ccc(Br)cc1F,0
c1ccc2c(N3CCOCC3)nc(N3CCOCC3)nc2c1,0
CCC(C)N(Cc1ccncc1)C(=O)CCSC (centres undefined),0
Cc1cc2nc(CCNC(=O)c3cnc(-c4ccc(Cl)cc4)nc3)[nH]c2cc1C,-95
COc1ccc(CC(=O)NC2(C#Cc3cncc(C(N)=O)c3)CCCCC2)cc1,0
Nc1nc(-c2ccccc2)c(Br)c(=O)[nH]1,0
SMILES,Tgondii IFNg
C=C(NC(=O)C(=C)NC(=O)c1csc(C2=N[C@@H]3c4csc(n4)[C@H]4NC(=O)c5csc(n5)[C@H]([C@](C)(O)[C@@H](C)O)NC(=O)[C@H]5CSC(=N5)/C(=C/C)NC(=O)[C@H]([C@@H](C)O)NC(=O)c5csc(n5)[C@]3(CC2)NC(=O)[C@H](C)NC(=O)C(=C)NC(=O)[C@H](C)NC(=O)[C@H]([C@@H](C)CC)N[C@@H]2C=Cc3c([C@H](C)O)cc(nc3[C@H]2O)C(=O)O[C@@H]4C)n1)C(N)=O,-72.4
Cn1cc(C[C@@H]2[C@H](N3CCOCC3)CCN2c2ncccn2)cn1,0
CC(=O)Nc1ccc(Cl)c(C(=O)NCCN2CCCC(O)C2)c1 (centres undefined),0
CC1=C(C(=O)NCCCN2CC(C)CC(C)C2)C2(CCCCC2)OC1=O (centres undefined),-80
Cc1nc2c(C)cccc2cc1C(=O)Nc1cccc(C(=O)N2CCCCC2)c1,0
CCN1CCC2(C=C(C(=O)NC3CC3)c3ccccc32)CC1,0
S=c1[nH]cc(-c2ccc(Br)cc2)[nH]1,-97.0
CCN1C(=O)N(Cc2cccc(OC)c2)C(=O)C12CCN(CC(c1ccccc1)c1ccccc1)CC2,0
CC(C)(C)C(=O)Nc1cc(C(F)(F)F)ccc1N1CCC(C(F)(F)F)CC1,-97.1
CCO[C@H]1CO[C@@]2(CCCN(C(=O)c3ccc4ncccc4c3)C2)C1,0
O=c1[nH]c2cc(F)ccc2c(O)c1-c1nc(-c2ccccc2Br)no1,0
COc1ccccc1CNC(=O)COc1ccc2c(c1)C(=O)CC1(CCN(C(C)=O)CC1)O2,0
OC(CCN1CCCC1)(c1ccccc1)C1CCCCC1 (centres undefined),0
CCOC(=O)c1cccc(NC(=O)c2ccccc2OCC)c1,0
O=C(c1ccc(-n2nc(C(F)(F)F)c3c2CCCC3)cc1)N1CCC2(CC1)OCCO2,0
CC1CCN(c2ncnc3c2cnn3CC(=O)Nc2ccccc2F)CC1,0
Cc1oc(-c2ccc(C(=O)NCCc3cnc[nH]3)cc2)nc1CN1CCN(c2ccccc2)CC1,-110.5
O=C1CCc2cc(S(=O)(=O)N3CCN(S(=O)(=O)c4cccc(F)c4)CC3)cc3c2N1CC3,0
Cc1cccc(C(=O)N2CCc3c([nH]c4ccccc34)C2c2ccc(Cl)cc2)c1 (centres undefined),-104
Cc1cnn(Cc2nc(-c3ccc(NC(=O)c4c(F)cccc4Cl)cc3)oc2C)c1,0
O=C(c1ccco1)N1CCN(C(=O)c2cc3cccnc3n(Cc3ccc(F)cc3)c2=O)CC1,0
Cc1cccc(-c2nc(C)c(CCNS(=O)(=O)c3ccc(Cl)cc3)s2)c1,0
CN(Cc1ccc(-n2ccnc2)cc1)Cc1cccc2cnccc12,0
CC(=O)NCCc1csc(C2CCN(C(=O)NCc3ccccc3)CC2)n1,0
CNc1cc2c(Nc3cccc(Br)c3)ncnc2cn1,0
SMILES,Tgondii IFNg
Cn1c(C(=O)NCc2cccc(F)c2)nc2c1CCN(S(C)(=O)=O)C2,0
Cc1cc(C)c(NC(=O)C(=O)NCCc2sc(-c3cccc(F)c3)nc2C)c(C)c1,0
Cc1c(NCc2cccnc2)cccc1C(=O)NCCN1CCCC(O)C1 (centres undefined),0
N#Cc1c(C(F)(F)F)cc(-c2ccccc2)nc1SCC(N)=O,0
CN(C)CC[C@H](CSc1ccccc1)Nc1ccc(S(=O)(=O)NC(=O)c2ccc(N3CCN(Cc4ccccc4-c4ccc(Cl)cc4)CC3)cc2)cc1[N+](=O)[O-],-76
CC(CN(C)C)CN1c2ccccc2Sc2ccccc21 (centres undefined),0
CCN1CC(C(=O)N2CCCC(COc3ccc(F)cc3)C2)CC1=O (centres undefined),0
Cc1ccc(S(=O)(=O)Nc2ccc3c(c2)C(=O)N([C@H](C)CO)C[C@@H](C)[C@@H](CN(C)Cc2ccc(C(F)(F)F)cc2)O3)cc1,0
CC1CCCCN1S(=O)(=O)c1ccc(NC(=O)c2cnccn2)cc1 (centres undefined),0
COc1ccc(C(=O)NCCc2sc(-c3cccc(F)c3)nc2C)c(OC)c1,0
C[C@@H]1CN([C@H](C)CO)C(=O)c2cc(C#CC3(O)CCCC3)cnc2O[C@H]1CN(C)S(=O)(=O)c1cccc(F)c1,0
Cc1occc1C(=O)N1CCCC2(COCCN(c3cccnc3)C2)C1 (centres undefined),0
CCC(=O)Nc1ccc2c(c1)CCC(=O)N2CC(C)C,0
CC1=C(C(=O)N2CCN(Cc3ccc(C)cc3)C(=O)C2)C(C)NC(=O)N1 (centres undefined),0
Cc1ccccc1CN1CCCC12CCN(S(=O)(=O)c1ccccc1)C2 (centres undefined),0
C[C@H](CO)N1C[C@H](C)[C@@H](CN(C)Cc2cccc3c2OCCCO3)OCc2cnnn2CCCC1=O,0
Cc1ccc(-c2nc(Cn3nnc(-c4nc(-c5ccc(C(F)(F)F)cc5)no4)c3C)c(C)o2)cc1,0
CCN1CCC2(CCCN(CC3CCOC3)C2)C1=O (centres undefined),0
Cc1nc2ccc(/C=C/C=C/c3ccccc3)cc2s1,0
O=S(=O)(c1ccc(F)cc1F)n1nccc1-c1ccc(-c2ccc(F)cc2F)o1,-111
COc1c/c(=C2\C=c3ccccc3=N2)[nH]/c1=C\c1[nH]c(C)cc1C,-85
Cc1oc(-c2ccc(C(=O)NCc3cccc(F)c3)cc2)nc1CN1CCN(c2ccccc2)CC1,0
